Screening data as filed in PubChem BioAssay.
Shown are actives, neighbours in structure and some others; about 19% of the full set was active somewhere.
IL1B secr inh: blocks inflammasome-driven IL-1 beta release; THP-1 LPS/ATP IL-1B secretion, AlphaLISA, 16 h; stronger effect = lower value; activity change, % at 57.5 µM; 360,000 compounds, 4.7% hits; in the data active = activity change below about -50%; inconclusive = mostly about -30% to -49%; also: % is scaled to controls: 0 for no effect and ±100 for the full control effect
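Secreted IL-1B measured by AlphaLISA bead assay after 16 h compound exposure of THP-1 cells; compounds (final up to 57.5 uM) added 1 h before LPS (250 ng/mL) and ATP (1.25 mM) stimulation; lower signal means less secretion.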
HepG2 viability: HepG2 cytotoxicity, counter-screen for TGF-b inhibitors | 410,000 compounds, 0.76% hits | Potency, µM (series often up to 46.1 µM), without a hit: at the highest dose activity change, negative = cytotoxicity, hits mostly cytotoxic | HepG2 CAGA-GFP viability, ATP luminescence, 18 h | AID 588856; also: potency is read from the fitted curve at half-maximal effect
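HepG2 CAGA-GFP cells (1000/well, DMEM with 1% FBS) received compound, then TGF-beta at 500 pg/mL final, and were incubated 18 hours at 37 degrees C. Viability was read by CellTiter-Glo luminescence. Media-only wells were set as complete cell-killing and DMSO as no toxicity.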
TDP1 block: blocks human tyrosyl-DNA phosphodiesterase 1. 350,000 compounds, 0.28% hits. Potency, µM (series often up to 130 µM), for the others: at the top dose activity change, negative = inhibition, usual class: inhibitors. recombinant TDP1, AlphaScreen DNA substrate cleavage. Q9NUW8; also: potency is read from the fitted curve at half-maximal effect; % is scaled to controls: 0 for no effect and ±100 for the full control effect; nearly all actives have a fitted effect of over 40% in size
Target sequence (Q9NUW8 whole entry, looked up): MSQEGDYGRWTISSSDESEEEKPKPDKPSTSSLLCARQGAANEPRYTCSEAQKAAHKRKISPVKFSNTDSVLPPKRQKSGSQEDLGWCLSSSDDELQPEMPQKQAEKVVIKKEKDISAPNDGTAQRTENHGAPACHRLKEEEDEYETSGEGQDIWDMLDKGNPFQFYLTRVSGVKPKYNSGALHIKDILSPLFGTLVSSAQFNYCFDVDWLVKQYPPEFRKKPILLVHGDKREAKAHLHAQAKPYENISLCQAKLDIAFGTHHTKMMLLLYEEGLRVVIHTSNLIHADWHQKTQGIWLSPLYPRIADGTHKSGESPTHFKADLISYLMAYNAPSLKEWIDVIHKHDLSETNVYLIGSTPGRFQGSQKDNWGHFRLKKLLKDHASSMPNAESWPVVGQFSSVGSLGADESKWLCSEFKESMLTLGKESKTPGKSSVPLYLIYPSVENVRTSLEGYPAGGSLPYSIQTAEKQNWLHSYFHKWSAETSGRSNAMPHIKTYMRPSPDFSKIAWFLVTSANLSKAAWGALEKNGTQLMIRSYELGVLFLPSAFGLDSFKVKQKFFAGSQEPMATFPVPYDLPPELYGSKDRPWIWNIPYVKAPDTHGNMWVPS
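Here, a 5' biotin and 3' phosphotyrosine-FITC DNA oligonucleotide reports Tdp1 activity: intact substrate bridges AlphaScreen beads, while cleavage leaves a 3' phosphate and drops signal. All incubations at room temperature.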
TGFb inhibitor: blocks TGF-b signaling. Potency, µM (highest dose often 46.1 µM), for inactives: at the highest dose activity, negative = inhibition, most hits filed as inhibitors. AID 588855. 410,000 compounds, 1.2% hits. HepG2 CAGA-GFP TGF-b/SMAD3 reporter, GFP fluorescence, 18 h; TGF-beta stimulated, 500 pg/mL final; also: potency is read from the fitted curve at half-maximal effect; % is scaled to controls: 0 for no effect and ±100 for the full control effect; nearly all actives have a fitted effect of over 65% in size
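HEPG2 CAGA-GFP, 1000 cells/well; 2 h settle, 37 C; cpd via pin tool; TGF-b 500 pg/mL final; 18 h, 37 C; GFP imaging ex488/em500-530; %Activity normalised to -TGF-b and +DMSO controls; CRC fit, curve class.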
TDP1 cell CPT: growth inhibition of DT40 Tdp1-/-;hTDP1 cells with camptothecin (screen for TDP1 inhibitors). chicken DT40 Tdp1-/-;hTDP1 cells + 20 nM CPT, ATP luminescence, 48 h. 420,000 compounds, 12% hits. Potency, µM (titrated, usually from 46.2 µM), for inactives: top-dose activity change, negative = growth inhibition, most hits filed as inhibitors; also: potency is read from the fitted curve at half-maximal effect; % is scaled to controls: 0 for no effect and ±100 for the full control effect; nearly all actives have a fitted effect of over 55% in size
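Cell growth measured by CellTiter-Glo luminescence after a minimum 48 h, 37 C compound exposure with 20 nM CPT in Tdp1-knockout DT40 cells stably expressing hTDP1, seeded 400/well; qHTS titration format.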
TDP1 cell noCPT: qHTS for Inhibitors of human tyrosyl-DNA phosphodiesterase 1 (TDP1): qHTS in cells in absence of CPT | Potency, µM (doses to about 46.2 µM), inactives show top-dose activity change, negative = growth inhibition, most hits filed as inhibitors | 420,000 compounds, 15% hits | DT40 Tdp1-/- hTDP1 cells, no CPT, ATP luminescence, 48 h; also: potency is read from the fitted curve at half-maximal effect; % is scaled to controls: 0 for no effect and ±100 for the full control effect; nearly all actives have a fitted effect of over 55% in size
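Growth of hTDP1-complemented DT40 Tdp1-knockout cells is measured by ATP luminescence after at least 48 hr compound exposure at 37 °C, with DMSO substituting for the 20 nM CPT used in the parallel screen.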
Starred values were filed as active, the others as inactive; ? = inconclusive; . = no result given; [ ] = another dose, or the depositor's remark. Unless noted, calls follow the shape of the dose curve; as a rule, active = well fitted curve in the direction sought with a large enough effect; inconclusive = small, poorly fitted or top-dose-only effect, or another doubt; inactive = no such curve, though single readings can be large; an effect the other way counts as inactive or inconclusive.

SMILES	IL1B secr inh	HepG2 viability	TDP1 block	TGFb inhibitor	TDP1 cell CPT	TDP1 cell noCPT
CCOC(=O)C1CCN(C2=NC(=O)/C(=C/c3ccc(Cl)cc3)S2)CC1	-50.4*	-5.0%	.	0.0%	?	-9.6%
OC1(c2cccnc2)CCN(Cc2ccc3c(c2)CN(Cc2cc4ccccc4s2)CCO3)CC1	.	.	.	.	-1.7%[9.04 µM]	16.4µM*
CCCCc1cc(=O)oc2cc(C)cc(OCC(=O)N3CCC(C(=O)O)CC3)c12	-1.4	-6.7%	.	5.4%	-1.6%	-5.3%
Cc1ccc(N2CC(NC(=O)c3cccs3)CC2=O)cc1C (stereo not drawn)	.	-4.5%	0.0%	0.1%	?	?
O=C(N/N=C/c1cc([N+](=O)[O-])ccc1O)c1ccncc1	141.8	-10.2%	12.8%	-19.4%	?	?
COc1cc(Nc2cccc(-c3ccccc3)n2)cc(OC)c1OC	19.7	-28.2%	.	58.1%	18.4µM*	?
Nc1cc([N+](=O)[O-])ccc1OCc1ccccc1	6.6	-4.4%	.	-8.7%	18.4µM*	?
CCOc1ccc(S(=O)(=O)N2CCN(c3ccc(C)cc3C)CC2)c2ccccc12	.	-29.3%	-1.9%	-17.8%	.	.
CCCCC[C@H](O)/C=C/C=C\C/C=C\CCCCCCC(=O)O	.	.	2.5%	.	.	.
CCc1cc2c(=O)n(Cc3ccco3)c(SCc3c(C)noc3C)nc2s1	-5.0	-41.2%	9.1%	?	5.8µM*	2.91µM*
COc1ccc(CCN2CN(S(=O)(=O)c3ccccc3)c3nc4ccccc4nc32)cc1	56.7	-6.0%	-3.0%	5.1%	?	18.4µM*
O=C(c1ccsc1)N1CCCC(N2CCN(c3ccccc3F)CC2)C1 (stereo not drawn)	18.1	5.3%	2.8%	?	-27.4%	?
Cc1cccnc1CNC(=O)C1CCC(=O)N(CCc2cccc(F)c2)C1 (stereo not drawn)	-2.6	17.1%	3.4%	13.1%	1.9%	12.7%
COc1ccc(C(=O)/C=C/Nc2ccc(S(=O)(=O)Nc3cccc(C(C)=O)c3)cc2)cc1	-8.2	5.1%	1.8%	?	?	23.1µM*
COc1ccccc1C(=O)N1CCCN(C(=O)c2ccccc2OC)CC1	-25.3	-10.5%	2.2%	0.1%	-7.5%	1.2%
CN(C(=O)c1cccc(NC(=O)Cc2ccc(NC(=O)C3CCCN(C(=O)CCc4ccccc4)C3)cc2)c1)C1CC1 (stereo not drawn)	11.0	-21.5%	.	-22.1%	?	16.4µM*
CCCc1ccc(Oc2cc(NN3CCCCC3)c([N+](=O)[O-])cc2[N+](=O)[O-])cc1	46.6	-14.7%	.	-4.6%	0.2%	-22.2%
COC(=O)c1ccc2c(c1)C(C)(C)C(/C=C/c1ccc(O)cc1)=[N+]2C	-91.7*	3.55µM*	5.6%	3.98µM*	2.51µM*	2.82µM*
Cc1cccc(N2C(=O)c3cccc4c(N(C)CCO)ccc(c34)C2=O)c1	34.4	-21.1%	0.0%	128.0%	?	18.4µM*
O=C(COc1ccc(F)cc1)NNC(=O)Cn1ccc(C(F)(F)F)n1	-4.3	9.9%	-0.4%	0.2%	-16.3%	-0.9%
COCCn1c(SCC(=O)c2ccccc2)nc2c(c1=O)SC(C)C2 (stereo not drawn)	-4.9	-2.6%	3.8%	-4.3%	23.1µM*	?
c1ccc(-n2c(SCC3CCCCO3)nnc2-c2cccs2)cc1 (stereo not drawn)	-11.0	-29.3%	-1.0%	-10.2%	18.4µM*	?
COc1cc(=O)n2c(c1C(=O)NCc1ccc3c(c1)OCO3)CCN(C(=O)c1ccccc1F)CC2	.	.	.	.	4.2%	-15.4%
O=C(CNC(=O)C1CCCCC1)OC(C(=O)Nc1cc(C(F)(F)F)ccc1Cl)c1ccccc1 (stereo not drawn)	.	.	0.4%	.	.	.
COc1ccc(-c2noc(CCC(=O)Nc3cc(Cl)c(OC)cc3OC)n2)cc1	-3.6	3.0%	5.1%	?	?	18.4µM*
SMILES	IL1B secr inh	HepG2 viability	TDP1 block	TGFb inhibitor	TDP1 cell CPT	TDP1 cell noCPT
O=C(N/N=C1\CC2CC=CC12)c1ccc(O)cc1 (stereo not drawn)	-6.0	-8.4%	5.3%	?	22.3%	3.2%
O=C(CSc1n[nH]c(=O)[nH]c1=O)N/N=C/c1ccccc1O	11.2	7.1%	2.2%	?	13µM*	-3.4%
C=CCCN(C(C)C(=O)OC)S(=O)(=O)c1ccccc1Br (stereo not drawn)	.	1.4%	0.3%	-10.1%	.	.
O=C(Cc1ccc(Cl)cc1Cl)Nc1ccncc1Cl	-25.5	-9.3%	-6.9%	-2.3%	5.17µM*	1.84µM*
Cc1ccccc1NC(=O)COC(=O)c1ccc(C)c(S(=O)(=O)N2CCCCC2)c1	-17.4	-12.1%	.	-14.8%	?	?
Cc1noc(C)c1COc1ccccc1C(=O)N1CCN(c2cccc(Cl)c2)CC1	7.2	-25.4%	3.3%	?	?	?
NC(=O)c1nn2c(C(F)(F)F)cc(-c3ccc(Br)cc3)nc2c1Cl	.	-1.8%	1.5%	38.4%	?	?
Cc1cccc(C)c1NC(=O)C(c1ccccc1)N1CCN(c2ccc(F)cc2)CC1 (stereo not drawn)	6.6	-32.4%	.	-8.6%	?	-22.6%
COc1ccc(C=CC(=O)c2ccc(OC)c(OC)c2O)cc1OC	?	-16.3%	.	-7.5%	?	?
O=C(NCC1Cc2cccc(-c3cncnc3)c2O1)C1CC1 (stereo not drawn)	.	.	.	.	2.8%[9.04 µM]	-22.0%
Cc1nc(N2CCN(C)CC2)c2c(C)c(C(=O)Nc3ccc(F)cc3)sc2n1	-78.4*	1.4%	0.0%	47.3%	?	?
CC1CCN(S(=O)(=O)c2cn(CC(=O)N3CCN(c4cccc(C(F)(F)F)c4)CC3)cn2)CC1	0.4	-0.1%	2.1%	?	14.6µM*	?
CCCn1c(N)c(Sc2ccccc2)c(=O)n(CCC)c1=O	0.0	-0.3%	5.2%	-0.3%	?	14.6µM*
CCN(CC)S(=O)(=O)c1ccc(N2CC(C(=O)N3Cc4ccccc4CC3C(N)=O)CC2=O)cc1 (stereo not drawn)	-7.4	5.3%	0.3%	-2.9%	-16.7%	-11.6%
